Bioassay records (PubChem BioAssay)
LASV entry inh: inhibitors of Lassa virus binding or cell entry | Potency, µM (series often up to 37.9 µM), for the others: at the highest dose activity change, negative = inhibition, hits mostly inhibitors | Lassa virus pseudotype entry inhibition, cell reporter | hit rate 1.2% among 300,000; calls by dose curve; tested in HEK293 cells; note: potency is the fitted concentration of half-maximal effect; nearly all actives have a fitted effect of over 50% in size
FMDV antiviral: antivirals against foot and mouth disease virus; FMDV antiviral cell-based qHTS; Potency, µM (titrated, usually from 57.9 µM), for inactives: at the top dose activity change, negative = inhibition, most hits filed as inhibitors; hit rate 1.2% among 410,000; AID 1159524; calls by dose curve; tested in HEK293T cells; note: read-out not given here; potency is the fitted concentration of half-maximal effect; nearly all actives have a fitted effect of over 45% in size
HCMV antiviral: blocks human cytomegalovirus replication | HFF cells, HCMV-luciferase reporter, 72 h; stronger effect = lower value | hit rate 4.5% among 410,000 | activity change, negative = inhibition, % at 57.5 µM; in the data active = activity change below about -60%; inconclusive = no clear call, values can overlap the other calls; inactive = above about -39%
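Inhibition of viral replication was scored as loss of reporter luminescence in HFFs infected with HCMV-luciferase (MOI 1 PFU/cell) for 72 h; compounds tested at 2 doses, normalized to buffer and Salinomycin controls.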
MARV entry inh: inhibitors of Marburg virus binding or cell entry | Marburg virus pseudotyped entry inhibition, cell reporter | Potency, µM (series often up to 37.8 µM), without a hit: at the top dose activity change, negative = inhibition, most hits filed as inhibitors | hit rate 1.8% among 300,000 | AID 540276; calls by dose curve; tested in HEK293 cells; note: potency is the fitted concentration of half-maximal effect
Starred values were filed as active, the others as inactive; ! = not confirmed by another sample; [ ] = remark or other dose. Compounds with a hit are over-represented: about 6.2% of the library has one in this group of screens. % is set by controls: 0 for no effect and ±100 for the full control effect.

For Cn1c(SCc2cccc([N+](=O)[O-])c2)nc2ccccc2c1=O the results were LASV entry inh -18.5%, FMDV antiviral 20µM*, HCMV antiviral inconclusive and MARV entry inh inconclusive.
Cc1ccc(NC(=O)c2ccco2)c(NC(=O)c2ccccc2)c1 was read as LASV entry inh -2.3%[46.1 µM], FMDV antiviral 2.8%, HCMV antiviral 2.8 and MARV entry inh 11.6%[46.1 µM].
`O=C(CCCOc1ccc(Br)cc1)NNC(=O)c1ccncc1` gave LASV entry inh -1.8%[46.1 µM], FMDV antiviral -2.0%, HCMV antiviral -1.9 and MARV entry inh inconclusive.
Cn1c(Cl)c(/C=N/OC(=O)c2cccc(Cl)c2)c2ccccc21 was read as LASV entry inh 14.5%, FMDV antiviral -21.0%, HCMV antiviral -7.5 and MARV entry inh 6.7%[46.1 µM].
For COc1cccc(-n2c(=S)[nH]c3ccccc3c2=O)c1 the results were LASV entry inh -21.0%[46.1 µM], FMDV antiviral 20.2%, HCMV antiviral -21.0 and MARV entry inh 5.0%[46.1 µM].
Screening Cc1cc(C)cc(N(C)S(=O)(=O)c2nnc(NC(=O)C(C)C)s2)c1 returned LASV entry inh inconclusive, FMDV antiviral -8.7%, HCMV antiviral inconclusive and MARV entry inh inconclusive.
CCN(CC(=O)Nc1c(F)cccc1F)C(=O)CSCc1c(C)noc1C was read as LASV entry inh 2.9%, FMDV antiviral -20.6%, HCMV antiviral -29.3 and MARV entry inh 13.2%.
CC1Cc2ccccc2N1S(=O)(=O)c1cccc(C(=O)N2CCN(c3ncccn3)CC2)c1 (stereo not drawn) was read as LASV entry inh inconclusive, FMDV antiviral inconclusive, HCMV antiviral -98.1* and MARV entry inh inconclusive.
Cc1cccc2sc(NC(=O)CN(C)S(=O)(=O)c3cccs3)nc12 was read as LASV entry inh -14.7%, FMDV antiviral 39.8µM*, HCMV antiviral -21.3 and MARV entry inh -22.8%.
COC(=O)c1ccc(Nc2nc(-c3ccccc3Cl)nc3ccccc23)cc1 was read as LASV entry inh inconclusive, FMDV antiviral inconclusive and HCMV antiviral 50.0.
For COC(=O)c1c(NC(=O)c2ccccc2N(C)S(=O)(=O)c2ccccc2)sc2c1CCCC2 the results were LASV entry inh inconclusive, FMDV antiviral 10.0%, HCMV antiviral inconclusive and MARV entry inh 4.47µM*.
Cc1ccccc1OCC(=O)Nc1ccc2nc(SCC(=O)N3CCCC3)sc2c1 was read as LASV entry inh 10.8%[46.1 µM], FMDV antiviral -22.3%, HCMV antiviral -35.0 and MARV entry inh inconclusive.
`CC(C)Oc1ccc(C(=O)NC2=NCCS2)cc1` gave LASV entry inh inconclusive, FMDV antiviral -24.1%, HCMV antiviral 60.7 and MARV entry inh 8.91µM*.
`O=C(Nc1ccc2c(c1)CCCN2C(=O)c1cccs1)c1ccccc1Cl` gave LASV entry inh inconclusive, FMDV antiviral -17.0% and HCMV antiviral -67.1*.
COc1ccc(CN2CCN(c3ncccn3)CC2)c(C)c1C was read as FMDV antiviral inconclusive and HCMV antiviral 8.8.
`O=[N+]([O-])c1cccc(COc2ccc(CN3CCCCC3)cc2)c1` gave FMDV antiviral 17.6% and HCMV antiviral -5.1.
Screening O=C(Nc1ccc2oc(-c3ccccc3)nc2c1)c1cc(-n2cnnc2)ccc1Cl returned LASV entry inh inconclusive, FMDV antiviral 14.4%, HCMV antiviral -2.8 and MARV entry inh -13.8%.
Screening CC(C)c1nnc(NC(=O)c2nc(S(=O)(=O)Cc3ccccc3F)ncc2Cl)s1 returned FMDV antiviral 28.2µM* and HCMV antiviral -111.1*.
O=C(COc1ccccc1F)Nc1nnc(-c2ccncc2)s1 was read as LASV entry inh 11.0%, FMDV antiviral 21.3%, HCMV antiviral -35.5 and MARV entry inh -0.1%.
`COCCNC(=O)C1(C)CCCN(Cc2cc(-c3ccccc3)nn2C)C1` (stereo not drawn) gave FMDV antiviral 8.2% and HCMV antiviral 7.1.
`NNC(=O)CN1C(c2ccccc2)=Nc2ccc(Br)cc2C1c1ccccc1` (stereo not drawn) gave LASV entry inh inconclusive, FMDV antiviral -7.2%, HCMV antiviral -8.8 and MARV entry inh -30.0%[46.1 µM].
`COc1ccc(NC(=O)c2oc3ccc4c(c3c2C)C(=O)CC(C)(C)O4)cc1OC` gave LASV entry inh -22.1%[46.1 µM], FMDV antiviral 19.1% and HCMV antiviral 69.5.
For CCc1cccc(NC(=O)c2oc3ccc4c(c3c2C)C(=O)CC(C)(C)O4)c1 the results were LASV entry inh -0.9%[46.1 µM], FMDV antiviral inconclusive and HCMV antiviral -60.4*.
`CSc1sc(C(=O)N(C)C)cc1S(=O)(=O)C(C)C` gave FMDV antiviral -9.7% and HCMV antiviral 8.1.
CCn1c(=O)c2cc(C(=O)Nc3cc(C)c(Cl)cc3OC)sc2c2ccccc21 was read as LASV entry inh 17.9%[46.1 µM], FMDV antiviral -4.6%, HCMV antiviral -105.6* and MARV entry inh -1.9%[46.1 µM].
O=C(CCCc1nc(-c2ccccc2Cl)no1)NC1CCCC1 was read as FMDV antiviral inconclusive and HCMV antiviral -73.7*.
N#Cc1sc(NCc2ccccc2)nc1Cl was read as LASV entry inh inconclusive, FMDV antiviral 47.1%, HCMV antiviral 2.0 and MARV entry inh inconclusive.
`O=C(NNC(=O)c1cccnc1SCc1cccc([N+](=O)[O-])c1)c1ccccn1` gave LASV entry inh inconclusive, FMDV antiviral -19.7%, HCMV antiviral -99.6* and MARV entry inh 3.16µM*.
`CC(=O)c1ccc(S(=O)(=O)N2CCN(C(=O)c3ccc(-n4nc(C)c(Cl)c4C)cc3)CC2)cc1` gave FMDV antiviral inconclusive and HCMV antiviral -90.1*.
CS(=O)(=O)c1ccc2nc(NC(=O)CN3CCC(Cc4ccccc4)CC3)sc2c1 was read as LASV entry inh 14.7%[46.1 µM], FMDV antiviral 0.0%, HCMV antiviral -84.7* and MARV entry inh -2.5%[46.1 µM].
Screening Cc1cc(C(C)(C)C)cc(C)c1S(=O)(=O)N1CC(=O)Nc2ccccc21 returned LASV entry inh 11.2µM*, FMDV antiviral -19.9%, HCMV antiviral inconclusive and MARV entry inh -34.6%.
`CN1CCc2cc(Cl)c(O)cc2[C@@H](c2ccccc2)C1` gave LASV entry inh -0.4%, FMDV antiviral 1.26µM*!, HCMV antiviral -64.6* and MARV entry inh -10.3%.
O=C(CCc1ccccc1)NNC(=O)c1ccccn1 was read as FMDV antiviral 3.3% and HCMV antiviral -75.5*.
Screening Cc1ccc([C@H]2C[C@@H](n3cc(C4CC4)nn3)[C@H](O)CN2C(=O)c2cccs2)cc1 returned FMDV antiviral -4.0%, HCMV antiviral 19.7 and MARV entry inh inconclusive.
`CCCCn1nc(C(=O)NC2CCCCCC2)c2ccccc2c1=O` gave LASV entry inh -20.9%, FMDV antiviral 2.6%, HCMV antiviral -24.8 and MARV entry inh inconclusive.
CCCCNS(=O)(=O)c1ccc(NC(=O)Cc2ccc(OC)cc2)cc1 was read as LASV entry inh -17.2%[46.1 µM], FMDV antiviral -1.9%, HCMV antiviral -67.0* and MARV entry inh inconclusive.
`COc1ccc(S(=O)(=O)N(CC(=O)NCc2ccccc2OC)c2ccc(C)cc2)cc1` gave LASV entry inh -19.6%[46.1 µM], FMDV antiviral 4.4% and HCMV antiviral -67.6*.
